# Screening results: PubChem BioAssay, several laboratories
# 3CLpro inhibitor – SARS-CoV 3CLpro protease inhibition. recombinant SARS-CoV 3CLpro, quenched FRET peptide cleavage. actives 0.14% (n = 290,000). inhibition, % at 6 µM. P0C6X7; in the data active = inhibition above about 12%
# PfHsp40 yeast – compounds rescuing yeast from Plasmodium falciparum HSP40 toxicity. actives 0.68% (n = 340,000). S. cerevisiae expressing PfHsp40, growth rescue, ATP luminescence. AID 504582. growth rescue, % at 12.5 µM; in the data active = growth rescue above about 28%, passing the limit was not always enough; inconclusive = no clear call, values can overlap the other calls;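 note: yeast W303a lacking pdr1 and pdr3 grown in galactose medium; growth measured after three days at 30 °C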
# Yp Topo-I inh – inhibitors of Yersinia pestis topoisomerase I; Y. pestis Topo-I cleavage product accumulation, plate reader; activity, % at 10 µM; actives 0.064% (n = 360,000); AID 504884; in the data active = activity above about 50%, passing the limit was not always enough; inconclusive = no clear call, values can overlap the other calls
# BJeLR lethal – BJeLR cell viability loss; actives 0.17% (n = 300,000); inhibition, % (no concentration beside the values); AID 1554; BJeLR (HRASV12) viability, CellTiter-Glo ATP luminescence, 48 h; in the data active = inhibition above about 50%; inconclusive = no clear call, values can overlap the other calls
# MazF activator – increases E. coli MazEF RNase cleavage of RNA; activation, % at 20 µM; FAM/BHQ RNA-DNA oligo cleavage fluorescence, 5 h; AID 504720; P0AE70; actives 0.32% (n = 350,000); in the data active = activation above about 50%
# Target sequence (P0AE70 whole entry, looked up): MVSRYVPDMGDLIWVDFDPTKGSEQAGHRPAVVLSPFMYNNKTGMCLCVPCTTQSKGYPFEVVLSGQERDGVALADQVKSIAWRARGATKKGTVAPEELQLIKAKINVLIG
# BioA inh – blocks M. tuberculosis BioA enzyme activity; inhibition, % at 9.99 µM; purified M. tuberculosis BioA enzyme, plate reader; actives 0.096% (n = 360,000); in the data active = inhibition above about 40%; inconclusive = no clear call, values can overlap the other calls
# * marks the source's active call; other numbers are inactive results; ? = inconclusive; . = no result shown. In the library only some 1.1% were active in any assay of this set; here they are far more common.
SMILES,3CLpro inhibitor,PfHsp40 yeast,Yp Topo-I inh,BJeLR lethal,MazF activator,BioA inh
CCOC(=O)N1CCN(S(=O)(=O)c2ccc(C(=O)NNc3nc4c(C)cccc4s3)cc2)CC1,2.9,129.5*,-6.7,-0.3,2.3,0.8
Cc1ccc(-n2c(C)cc(C(=O)Cn3nc(C(=O)O)c4ccccc4c3=O)c2C)cc1,-4.0,-0.3,79.3*,1.2,-22.5,.
Cc1cc(C(=O)Nc2cccc3c2O[C@@H](CN(C)Cc2ccc(C(F)(F)F)cc2)[C@H](C)CN([C@@H](C)CO)C3=O)n(C)n1,.,.,.,.,.,3.1
CC(C)C(=O)Nc1cccc(COc2ccc(CN(Cc3ccccc3)C(=O)OC(C)(C)C)cc2)c1,.,-1.3,53.1*,.,2.2,0.1
O=c1ccc(N=Nc2ccccc2)ccc1O,-1.0,102.0*,-2.0,19.6,-1.8,0.5
COc1ccc(-n2c(-c3ccc(F)cc3)cnc2SCC(=O)NCc2ccco2)cc1,0.3,5.5,51.0*,9.3,-8.9,.
Cc1noc(C)c1NC(=O)N(C)C[C@@H]1OCCCC[C@H](C)Oc2ccc(NS(=O)(=O)c3ccc(Cl)cc3)cc2C(=O)N([C@H](C)CO)C[C@@H]1C,.,.,.,.,.,1.6
CCCCNC(=O)c1ccc(S(=O)(=O)c2ccc(Cl)cc2)c(NC(C)=O)c1,0.8,0.7,-7.3,2.9,4.5,-0.5
COc1ccc(Cn2c(-c3ccc(OC)cc3)nc3c(c(=O)c4ccccc4n3C)c2=O)cc1,0.9,.,.,5.1,.,.
CCOC(=O)c1ccc(NC(=O)CC2NCCNC2=O)cc1 (stereo not drawn),-0.4,1.1,-4.2,-3.4,7.4,1.5
O=c1cc(CN2CCCc3ccccc32)nc2sccn12,3.7,-1.5,7.4,10.6,91.4*,-19.2
O=C(Nc1ccc2ccccc2c1)c1cccnc1,-3.9,-1.4,3.0,6.9,0.0,17.3
CC(=O)c1ccc(N2CCN(c3ccc(C(N)=O)cc3[N+](=O)[O-])CC2)cc1,-0.6,-1.5,7.5,1.1,-7.7,.
C/C(=N/NS(=O)(=O)c1cccc([N+](=O)[O-])c1)c1c[nH]c2ccccc12,1.8,-0.3,-0.8,8.0,56.2*,1.5
CCCC#Cc1cnc2c(c1)C(=O)N([C@H](C)CO)C[C@H](C)[C@H](CN(C)C(=O)Nc1ccccc1F)O2,.,.,.,.,.,-1.3
COC(=O)Cn1c2ccc(OC)cc2c2nc3ccccc3nc21,-5.7,-0.3,-4.8,-2.4,235.8*,-0.8
CCc1nn(C(C)C(=O)N(C)Cc2ccccc2)c(=O)c2cc3occc3n12 (stereo not drawn),-4.4,0.9,-7.4,-0.6,8.8,-4.0
C[C@@H]1CN([C@@H](C)CO)C(=O)c2cc(NC(=O)Nc3ccccc3)ccc2O[C@@H]1CN(C)Cc1ccc(Cl)c(Cl)c1,.,.,.,.,.,-1.0
CCCc1sc(N/N=C/c2ccccn2)nc1-c1ccc(F)cc1,-6.2,37.8*,-6.0,61.5*,-19.8,-0.7
Cc1cccc(C)c1OCC(=O)NNC(=S)NC(=O)C1CC1,1.1,83.1*,6.4,9.8,2.1,-0.7
COc1cccc(S(=O)(=O)N[C@H]2CC[C@@H](CC(=O)NCc3ccc(F)cc3)O[C@H]2CO)c1,.,.,.,.,.,-0.4
COc1cccc(OC)c1C(=O)NC(=S)Nc1cccc(NC(=O)c2ccco2)c1,0.2,-1.9,26.2,-10.4,74.8*,.
COc1c(OC(C)=O)c(=O)n2c3ccccc3c3ccnc1c32,.,27.1*,-1.6,4.2,-6.6,-1.3
CCCCCNC(=O)C(C#N)c1nc2ccccc2nc1N1CCCC1 (stereo not drawn),-0.8,0.1,-12.2,0.2,-158.0,-3.0
N#CC1=C(N)C(C#N)(C#N)C2(C(=O)Nc3ccccc32)C2CCCC=C12 (stereo not drawn),-0.1,30.2*,-6.5,-14.2,2.7,2.1
SMILES,3CLpro inhibitor,PfHsp40 yeast,Yp Topo-I inh,BJeLR lethal,MazF activator,BioA inh
CCCc1nc2c(=O)n(C)c(=O)nc-2n(C)n1,-2.5,125.0*,4.2,.,3.3,0.0
CCOC(=O)N1CCN(S(=O)(=O)c2ccc(C(=O)N(CCN(C)C)c3nc4ccc(Cl)cc4s3)cc2)CC1,2.8,-0.5,6.4,-4.3,9.5,-0.5
COc1ccc(/C=N/N(C)C2=NS(=O)(=O)c3ccccc32)cc1,3.0,-1.5,-1.0,-2.7,-9.4,-2.0
CCCCCN=Cc1c(C)[nH]n(-c2nc3ccccc3s2)c1=O,3.4,0.7,9.6,53.3*,-0.2,-0.3
C[C@@H](NC(=O)[C@H]1[C@H](CO)[C@H]2Cn3c(cccc3=O)[C@H]2N1CC1CCCC1)c1ccccc1,.,.,.,.,.,-0.4
Cn1c(/C=C/c2ccccc2[N+](=O)[O-])nc2ccccc2c1=O,-5.5,1.1,1.7,-2.8,232.7*,0.7
